This passage reports NF-kB reporter, IRF reporter and viability score results from the supplement of paper PMC10646978.

± gives the standard deviation.

Common to all, as to conditions: modulator concentration 10 µM
Experiment [1] has as its system RAW-Dual (murine macrophage reporter line). Nature of the experiment: NF-kB reporter (SEAP) activity fold change vs agonist alone; higher = enhanced NF-kB activity. In short, it runs like this:
(§1)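 RAW-Dual murine macrophage reporter cells were seeded at 50 000 per well in 384-well plates and pre-incubated 1 hour at 37 °C with compound pin-transferred to 10 μM final. After 1 hour, a PRR agonist was added and cells incubated overnight. Supernatant NF-κB (SEAP, QUANTI-Blue, 620 nm absorbance) and IRF (Lucia luciferase, QUANTI-Luc, luminescence) signals were divided by the mean agonist-only control on the same plate to give fold change. Two replicate plates were averaged, with errors by propagation.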

Experiment [2] shares this test system. Nature of the experiment: IRF reporter (Lucia luciferase) activity fold change vs agonist alone; higher = enhanced IRF activity. In short, it runs like this: as §1
Experiment [3] shares this test system. Nature of the experiment: viability score (confluency relative to resting cells, overnight) (fraction); higher = more viable, active = viable (0.7 or more). A digest of the protocol: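 Overnight exposure to 10 μM final compound was carried out on RAW-Dual macrophages in 384-well plates. IncuCyte software generated two confluency masks over all wells imaged with IncuCyte. The viability score gives confluency in relation to resting cells. A compound met the cutoff if each mask exceeded 70% of resting cells.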

Where [4] appears, read: agonist: CpG ODN 1826 0.5 ug/mL.

As to `COc1ccc(OS(=O)(=O)c2ccc3cc(OC)ccc3c2)cc1`, the NF-kB reporter in experiment [1] (setting [4]) turned out to be 0.982 ± 0.088; in experiment [1] (agonist: LPS 0.1 ug/mL), 1.14 ± 0.089; in experiment [1] (agonist: MPLA […]) it was 1.06 ± 0.068. The values for the IRF reporter in experiment [2] (agonist: 3'3'-cGAMP 10 ug/mL), in experiment [2] (agonist: LPS 0.1 ug/mL) and in experiment [2] (agonist: MPLA […]) were 1 ± 0.035, 1.43 ± 0.1 and 1.03 ± 0.15, respectively. Moreover, in experiment [3], the viability score is 1 (active).
In the case of `O=C1C(Cl)=C(N2CCCCC2)C(=O)N1c1ccc(Cl)c(Cl)c1`, the NF-kB reporter was 0.687 ± 0.14 in experiment [1] (setting [4]), 1.07 ± 0.084 in experiment [1] (agonist: LPS 0.1 ug/mL) and 1 ± 0.15 in experiment [1] (agonist: MPLA […]). Besides, the IRF reporter in experiment [2] (agonist: 3'3'-cGAMP 10 ug/mL) amounted to 0.911 ± 0.047; in experiment [2] (agonist: LPS 0.1 ug/mL), 1.09 ± 0.11; in experiment [2] (agonist: MPLA […]) it was 1.22 ± 0.27. The viability score in experiment [3] is 1 (active).
With `O=C(CCCCCN1C(=O)c2cccc3cccc(c23)C1=O)NCCCO`, the NF-kB reporter in experiment [1] (setting [4]) came to 0.997 ± 0.08; in experiment [1] (agonist: LPS 0.1 ug/mL), 0.993 ± 0.064; in experiment [1] (agonist: MPLA […]) it was 0.919 ± 0.036. Moreover, the IRF reporter is 1.02 ± 0.14 in experiment [2] (agonist: 3'3'-cGAMP 10 ug/mL), 1.11 ± 0.053 in experiment [2] (agonist: LPS 0.1 ug/mL) and 1.08 ± 0.082 in experiment [2] (agonist: MPLA […]). In addition, in experiment [3], the viability score is 0.993 (active).
On to `COc1ccc(-c2cc(C(F)(F)F)n3nc(C(=O)Nc4cc(OC)c(OC)c(OC)c4)c(Cl)c3n2)cc1OC`, for which the results for the NF-kB reporter in experiment [1] (setting [4]), in experiment [1] (agonist: LPS 0.1 ug/mL) and in experiment [1] (agonist: MPLA […]) were 0.885 ± 0.081, 1.01 ± 0.089 and 0.795 ± 0.058, respectively. For the same compound, the IRF reporter in experiment [2] (agonist: 3'3'-cGAMP 10 ug/mL) is 0.566 ± 0.14; in experiment [2] (agonist: LPS 0.1 ug/mL), 1.27 ± 0.19; in experiment [2] (agonist: MPLA […]) it was 1.1 ± 0.12. The viability score in experiment [3] was 1.01 (active).
With `CCOC(=O)N1CCC(=C2c3ccc(Cl)cc3CCc3cccnc32)CC1`, the NF-kB reporter in experiment [1] (setting [4]) was determined as 1.07 ± 0.24; in experiment [1] (agonist: LPS 0.1 ug/mL) it was 1.09 ± 0.21; in experiment [1] (agonist: MPLA […]), 0.953 ± 0.053. The IRF reporter in experiment [2] (agonist: 3'3'-cGAMP 10 ug/mL) came to 0.725 ± 0.04; in experiment [2] (agonist: LPS 0.1 ug/mL) it was 1.06 ± 0.097; in experiment [2] (agonist: MPLA […]), 1.33 ± 0.29. Also, the viability score in experiment [3] is 0.989 (active).
Take `c1ccc2nc3c(cc(N4CCOCC4)c4ccccc43)nc2c1`: the NF-kB reporter was 0.92 ± 0.078 in experiment [1] (setting [4]), 1.04 ± 0.062 in experiment [1] (agonist: LPS 0.1 ug/mL) and 0.969 ± 0.14 in experiment [1] (agonist: MPLA […]). The IRF reporter in experiment [2] (agonist: 3'3'-cGAMP 10 ug/mL) was determined as 0.924 ± 0.023; in experiment [2] (agonist: LPS 0.1 ug/mL), 1.34 ± 0.2; in experiment [2] (agonist: MPLA […]), 1.08 ± 0.2. Moreover, the viability score in experiment [3] is 1.01 (active).
Consider `Cc1cc(C)n(CCC(=O)N2CCc3nc4ccc(F)cn4c(=O)c3C2)n1`, for which the NF-kB reporter in experiment [1] (setting [4]) came to 1.02 ± 0.051; in experiment [1] (agonist: LPS 0.1 ug/mL) it was 0.938 ± 0.098; in experiment [1] (agonist: MPLA […]), 1.01 ± 0.1. Further, the IRF reporter in experiment [2] (agonist: 3'3'-cGAMP 10 ug/mL) turned out to be 1.03 ± 0.06; in experiment [2] (agonist: LPS 0.1 ug/mL), 1.27 ± 0.079; in experiment [2] (agonist: MPLA […]), 1.21 ± 0.12. Further, the viability score in experiment [3] is 1 (active).
On to `CC(C)(C)c1nc(-c2cccc(NS(=O)(=O)c3c(F)cccc3F)c2F)c(-c2ccnc(N)n2)s1`, for which the NF-kB reporter in experiment [1] (setting [4]) is 2.41 ± 0.12; in experiment [1] (agonist: LPS 0.1 ug/mL), 1.77 ± 0.14; in experiment [1] (agonist: MPLA […]), 2.36 ± 0.1. In addition, the IRF reporter came out at 0.67 ± 0.079 in experiment [2] (agonist: 3'3'-cGAMP 10 ug/mL), 0.818 ± 0.071 in experiment [2] (agonist: LPS 0.1 ug/mL) and 1.1 ± 0.2 in experiment [2] (agonist: MPLA […]). Moreover, in experiment [3], the viability score was 0.763 (active).
`COc1cc2c(cc1OC)CC(=O)N(CCCN(C)C[C@H]1Cc3cc(OC)c(OC)cc31)CC2.Cl`: the figures for the NF-kB reporter in experiment [1] (setting [4]), in experiment [1] (agonist: LPS 0.1 ug/mL) and in experiment [1] (agonist: MPLA […]) were 0.713 ± 0.056, 0.855 ± 0.07 and 1.06 ± 0.097, respectively. Moreover, the IRF reporter in experiment [2] (agonist: 3'3'-cGAMP 10 ug/mL) worked out at 0.962 ± 0.05; in experiment [2] (agonist: LPS 0.1 ug/mL), 1.41 ± 0.11; in experiment [2] (agonist: MPLA […]) it was 1.57 ± 0.18. Also, the viability score in experiment [3] is 1.01 (active).
Regarding `CC(C)Sc1ccc(CC(=O)NC2CCN(c3cc4c(nn3)CCCC4)CC2)cc1`, the figures for the NF-kB reporter in experiment [1] (setting [4]), in experiment [1] (agonist: LPS 0.1 ug/mL) and in experiment [1] (agonist: MPLA […]) were 0.556 ± 0.041, 1.19 ± 0.11 and 1.02 ± 0.076, respectively. The figures for the IRF reporter in experiment [2] (agonist: 3'3'-cGAMP 10 ug/mL), in experiment [2] (agonist: LPS 0.1 ug/mL) and in experiment [2] (agonist: MPLA […]) were 0.847 ± 0.04, 1.26 ± 0.27 and 1.51 ± 0.47, respectively. Besides, the viability score in experiment [3] is 0.973 (active).
In the case of `Cn1ccc(C(=O)Nc2nc(C(C)(C)C)cs2)n1`, the NF-kB reporter in experiment [1] (setting [4]) is 0.805 ± 0.063; in experiment [1] (agonist: LPS 0.1 ug/mL), 1 ± 0.082; in experiment [1] (agonist: MPLA […]) it was 1.19 ± 0.083. Also, the IRF reporter was 0.993 ± 0.055 in experiment [2] (agonist: 3'3'-cGAMP 10 ug/mL), 1.31 ± 0.18 in experiment [2] (agonist: LPS 0.1 ug/mL) and 1.57 ± 0.44 in experiment [2] (agonist: MPLA […]). Also, the viability score in experiment [3] is 0.675 (inactive).
`S=c1n(CN2CCOCC2)nc(-c2ccccc2Cl)n1-c1ccccc1`: the NF-kB reporter amounted to 1.06 ± 0.059 in experiment [1] (setting [4]), 0.985 ± 0.067 in experiment [1] (agonist: LPS 0.1 ug/mL) and 0.947 ± 0.074 in experiment [1] (agonist: MPLA […]). Moreover, the IRF reporter in experiment [2] (agonist: 3'3'-cGAMP 10 ug/mL) amounted to 0.944 ± 0.047; in experiment [2] (agonist: LPS 0.1 ug/mL) it was 1.32 ± 0.18; in experiment [2] (agonist: MPLA […]), 1.16 ± 0.13. The viability score in experiment [3] was 0.993 (active).
For the compound `CNC(=O)[C@@H](NC(=O)[C@H](CC(C)C)[C@H](O)C(=O)NO)C(C)(C)C`, the NF-kB reporter in experiment [1] (setting [4]) was found to be 1.29 ± 0.097; in experiment [1] (agonist: LPS 0.1 ug/mL) it was 1.15 ± 0.13; in experiment [1] (agonist: MPLA […]), 0.996 ± 0.021. In addition, the IRF reporter in experiment [2] (agonist: 3'3'-cGAMP 10 ug/mL) came out at 0.868 ± 0.048; in experiment [2] (agonist: LPS 0.1 ug/mL), 0.983 ± 0.11; in experiment [2] (agonist: MPLA […]) it was 1 ± 0.13. For the same compound, the viability score in experiment [3] is 1.01 (active).
